Screening results deposited in PubChem by National Center for Advancing Translational Sciences (NCATS).
Only some compounds are listed: those with a hit (about 9% of all), similar ones and a draw of the others.
BAZ2B block: qHTS Assay for Inhibitors of BAZ2B; Bromodomain adjacent to zinc finger domain protein 2B (Homo sapiens), Q9UIF8; AlphaScreen BAZ2B-H3K14Ac peptide displacement; Potency, µM (doses to about 114 µM), actives largely listed as inhibitors; hit rate 4.4% among 360,000; AID 504333, 2011; further: nearly all actives have a fitted effect of over 60% in size
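In this displacement format the biotinylated H3(5-23) peptide acetylated at Lys14 serves as ligand at 50 nM, with BAZ2B at 50 nM in PBS pH 7.4 containing 0.01% Tween-20. Donor and acceptor beads are 10 ug/mL final.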
ALOX12 inh: Primary qHTS assay for inhibitors of human arachidonate 12S-lipoxygenase (ALOX12): Round 2; purified 12hLO, xylenol orange hydroperoxide absorbance; Potency, µM (highest dose often 108 µM), usual class: inhibitors; AID 1671190, 2021; Polyunsaturated fatty acid lipoxygenase ALOX12 (Homo sapiens), P18054; hit rate 1.1% among 580,000
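Purified human 12hLO (150 nM final) in 25 mM Hepes, 0.01% Triton X-100, pH 7.0 was preincubated 15 min at room temperature with compound. Then 40 uM arachidonic acid was added, 30 min. Hydroperoxide was read by Fe-XO absorbance ratio 573/405 nm.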
HP1b chromo inh: HTS for Inhibitors of HP1-beta Chromodomain Interactions with Methylated Histone Tails; Chromobox protein homolog 1 (Homo sapiens), P83916; hit rate 0.56% among 390,000; AlphaScreen HP1-beta / biotin-H3K9me3 peptide binding; Potency, µM (doses to about 114 µM), hits mostly inhibitors; further: nearly all actives have a fitted effect of over 70% in size
Target sequence (P83916 whole entry, looked up): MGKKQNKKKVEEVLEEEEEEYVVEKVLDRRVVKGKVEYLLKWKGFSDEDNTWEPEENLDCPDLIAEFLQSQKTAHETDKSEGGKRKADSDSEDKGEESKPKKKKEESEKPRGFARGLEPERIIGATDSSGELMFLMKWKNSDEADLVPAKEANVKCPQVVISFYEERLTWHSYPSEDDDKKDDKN
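Compound inhibition of the preformed complex between 50 nM HP1-beta and 50 nM biotinylated H3K9me3 peptide was read by AlphaScreen. Buffer was PBS pH 7.4 with 0.01% Tween-20. Incubations ran 30 min at room temperature, with 10 ug/mL donor/acceptor beads.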
PLK1 PBD block: qHTS for Inhibitors of PLK1-PDB (polo-like kinase 1 - polo-box domain): Primary Screen | Serine/threonine-protein kinase PLK1 (Homo sapiens), P53350 | Plk1 PBD binding of FITC phosphopeptide, fluorescence polarization | Potency, µM, hits mostly inhibitors | hit rate 2.8% among 360,000; further: series mostly up to about 57 µM; nearly all actives have a fitted effect of over 65% in size
G9a block: qHTS Assay for Inhibitors of Histone Lysine Methyltransferase G9a. Potency, µM (top dose mostly 102 µM), most hits filed as inhibitors. G9a H3K9 monomethylation, AlphaScreen, 2 h. hit rate 8.8% among 350,000; further: nearly all actives have a fitted effect of over 75% in size
Target sequence (Q96KQ7 913-1193 limits assumed): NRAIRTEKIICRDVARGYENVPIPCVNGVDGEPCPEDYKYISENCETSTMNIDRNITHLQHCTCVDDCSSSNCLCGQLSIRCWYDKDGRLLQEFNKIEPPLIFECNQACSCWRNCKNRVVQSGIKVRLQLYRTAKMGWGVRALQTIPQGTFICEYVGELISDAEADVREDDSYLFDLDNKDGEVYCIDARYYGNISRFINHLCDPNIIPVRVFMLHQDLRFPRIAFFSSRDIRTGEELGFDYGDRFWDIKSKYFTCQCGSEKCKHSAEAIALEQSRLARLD
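G9a (20 nM) was preincubated 15 min with compound, then reacted 2 h at room temperature with 500 nM biotin-H3K9 peptide and 20 µM SAM. Monomethyl-H3K9 detected by AlphaScreen using anti-H3K9me1 antibody.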
JMJD2A Tudor: qHTS Assay for Inhibitors of JMJD2A-Tudor Domain | hit rate 4.4% among 390,000 | Lysine-specific demethylase 4A (Homo sapiens), O75164 | AID 504339, 2011 | Potency, µM (titrated, usually from 114 µM), usual class: inhibitors | AlphaScreen JMJD2A-Tudor / H3K4me3 peptide binding; further: nearly all actives have a fitted effect of over 50% in size
Numbers stand for hits; n = inactive; u = inconclusive; x = not tested or not shown; ! = not confirmed by another sample; [ ] = another dose, or the depositor's remark. The call rests on the fitted dose curve; in most records, active means well fitted curve in the direction sought with a large enough effect; inconclusive means small, poorly fitted or top-dose-only effect, or another doubt; inactive means no such curve, though single readings can be large; an effect the other way counts as inactive or inconclusive.

SMILES	BAZ2B block	ALOX12 inh	HP1b chromo inh	PLK1 PBD block	G9a block	JMJD2A Tudor
CCOP(=O)(OCC)C(NC(=O)C(C)C)C(Cl)(Cl)Cl (stereo unspecified)	n	n	n	n	n[0.501 µM]	n
CCN1CCN(C(=O)Cc2coc3ccc4ccccc4c23)CC1	n	u	n	n	50µM	n
N#CC1c2ccccc2-n2nncc2CN1S(=O)(=O)c1cc(Cl)cc(Cl)c1 (stereo unspecified)	x	u	n	n	x	89µM
C=CCN1C(=O)/C(=C/c2ccc(N3CCOCC3)o2)C(=O)NC1=S	u	n	n	n	u	n
Cn1c(O)c(/C=C2\N=c3ccccc3=C2CCNC(=S)NC2CC2)c(=O)n(C)c1=O	u	u	n	0.95µM	n	n
CC[C@@]1(O)C(=O)OCc2c1cc1n(c2=O)Cc2cc3ccccc3nc2-1	n	u	n	x	45µM!	n
CCN(CC)c1ccc(CC2C(=O)N(C)C(=O)N(C)C2=O)cc1	45µM	x	u	u	13µM	45µM
O=C(/C=C/c1ccccc1)NC(NC(=S)Nc1cccc2cccnc12)C(Cl)(Cl)Cl (stereo unspecified)	x	n	x	x	14µM	x
CCCNC(=O)OC[C@H]1C[C@@H]2CCN1C[C@@H]2c1cc(C(CC)CC)nc(-c2ccncc2)n1	x	n	x	x	x	x
CCOC(=O)[C@]12Cc3ccccc3[C@H]1N(Cc1ccccc1)C(=O)c1ccccc12	x	n	n	n	x	n
O=c1c2cc([N+](=O)[O-])ccc2nc(CN2CCOCC2)n1-c1ccccc1F	n	x	x	x	2.8µM	x
Cc1ccccc1C(=O)NNC(=S)NC(=O)COc1ccccc1	u	3.5µM	u	30µM	0.56µM	4.5µM
O=C1NC(=S)NC(=O)C1=Cc1ccc2c(c1)CCN2CCCCl	25µM	x	u	2.7µM	10µM	7.9µM
COc1ccc(NC(=S)NC2CC3CCC(C2)N3Cc2ccco2)cc1 (stereo unspecified)	u	n	n	n	n	n
CC(C)n1cc(C(=O)N(CC(=O)NC2CCCC2)Cc2ccccc2)cn1	n	n	n	n	n	n
O=C(c1ccccc1F)N1CCC2(CC1)OCCO2	n	n	n	n	n[2.33 µM]	n
CC(C)CN(Cc1cccnc1)C1CN(C(=O)COc2ccc(F)cc2)C1	x	n	x	x	x	x
CN(C)CCCOc1nn(Cc2ccccc2)c2ccccc12	n	n	n	n	n[12.7 µM]	n
CCOC(=O)Cn1cc(C(=O)c2ccccc2F)c2ccccc21	n	n	n	21µM	n[12.7 µM]	u
Cc1nc(-c2ccccc2)cc([C@H]2CN3CC[C@H]2C[C@@H]3CNC(=O)NC(C)C)n1	x	25µM	x	x	x	x
NC(N)=Nc1ccc2[nH]c3c(c2c1)C[C@@]1(O)[C@H]2Cc4ccc(O)c5c4[C@@]1(CCN2CC1CC1)[C@H]3O5	25µM	x	u	0.95µM	1.3µM	3.5µM
CC1=NNC(=O)C1Cc1ccc(F)cc1 (stereo unspecified)	n	n	n	n	n	n
CCc1ccc(N2C(=O)NC(=O)/C(=C/c3cccn3CCOc3ccc(C)cc3)C2=O)cc1	u	u	n	n	n	n
CN1C(=O)C(=Cc2ccc(N3CCCCC3)o2)C(=O)N(C)C1=S	n	n	n	n	x	n
Cc1cccc(CN2CCCC(C(=O)c3cccc(OC(C)C)c3)C2)n1 (stereo unspecified)	n	n	n	n	n	n
SMILES	BAZ2B block	ALOX12 inh	HP1b chromo inh	PLK1 PBD block	G9a block	JMJD2A Tudor
Oc1c(Cl)c(Cl)c(Cl)c(Cl)c1Cl	x	n	n	27µM	x	56µM
Cc1cccc(C)c1N1CCN(c2c(C)cccc2C)CC1	n	u	n	n	40µM	n
Cc1ccc(NC(=O)COC(=O)CCc2c[nH]c3ccccc23)cc1[N+](=O)[O-]	u	n	n	n	40µM	u
Cc1cc(OCC(=O)NCc2cccnc2)c2c3c(c(=O)oc2c1)CCCC3	n	n	n	n	n	n
CC1CN(c2ccc([N+](=O)[O-])cc2Cl)CCN1 (stereo unspecified)	n	n	n	n	40µM	n
Nc1cc2nc3ccccc3nc2cc1N	u	u	n	6.7µM	u	n
CCN1C(=O)C(=C/C=C/c2ccco2)C(=O)N(CC)C1=S	45µM	u	u	u	13µM	50µM
Cc1cc(C)cc(N2C(=O)/C(=C\c3ccc(N4CCN(C)CC4)o3)C(=O)NC2=S)c1	35µM	u	u	n	u	n
COc1cc(CCN)cc(OC)c1OC	x	n	x	x	x	x
CCc1ccc(-n2nc(C)c3c2NC(=O)CSC3c2ccc(C(=O)OC)cc2)cc1 (stereo unspecified)	n	n	n	x	n	n
CN1CCN(c2ccc([N+](=O)[O-])c(NCC3CCCO3)c2)CC1 (stereo unspecified)	n	n	n	n	28µM	n
O=c1c2ccccc2nc(CN2CCOCC2)n1-c1ccccc1F	n	n	n	n	u	n
O=C1NC(=O)N(c2ccc3c(c2)OCO3)C(=O)/C1=C/c1ccc(N2CCCCC2)o1	n	n	n	n	50µM	n
CCCCCN1C(=O)c2ccccc2[C@@]2(C(=O)OCC)Cc3cc(OC)ccc3[C@@H]12	x	n	x	5.3µM	x	x
COc1ccc(NC(=S)NC(NC(=O)CF)C(Cl)(Cl)Cl)c([N+](=O)[O-])c1 (stereo unspecified)	u	n	n	n	10µM	n
CC=C(C)C1(CCC)C(=O)NC(=S)NC1=O	x	32µM	n	n	x	n
COc1ccc(C2N(c3cc(C)on3)C(=O)C3CCCN32)cc1 (stereo unspecified)	n	n	n	n	35µM	u
c1ccc2c(CNC3CCCCC3)c[nH]c2c1	n	n	n	n	n	n
COc1ccc(C(=O)OCC2CN2c2cccc([N+](=O)[O-])c2)cc1 (stereo unspecified)	x	n	x	n	x	x
COc1ccc(C(=O)Cn2c(NCCCl)nc3ccccc32)cc1	n	u	n	n	u	n
Cc1cc(N=Nc2ccccc2C)ccc1N	x	n	35µM	n	x	40µM
CN(CCc1ccccn1)C[C@H]1CN2CC[C@H]1C[C@@H]2CNC(=O)Nc1ccsc1	x	n	x	x	x	x
CC1=NNC(=O)C1C(c1ccc(F)cc1)C(C#N)C#N (stereo unspecified)	x	n	n	30µM	x	n
COc1ccc(Cn2c(N)c(C(=O)NCc3ccco3)c3nc4ccccc4nc32)cc1	n	n	n	n	n	n
CCOC(=O)[C@]12Cc3ccccc3[C@H]1N(CCC(=O)OC)C(=O)c1ccccc12	x	u	x	9.5µM	x	x
O=P(OCC(F)(F)C(F)F)(N1CCOCC1)N1CCOCC1	n	n	n	n	n[2.33 µM]	n
